Bioassay records deposited in PubChem BioAssay by several laboratories.
C8 TRAIL sens: caspase-8 TRAIL sensitization. 360,000 tested, 1% active. inhibition (viability loss, TRAIL sensitization), % at 10 µM. AID 624354. NB7+C8 cells + TRAIL, ATPlite viability luminescence;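 active = compounds causing at least 50% loss of cell viability in the single-dose screen, relative to plate controls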
aSyn 5UTR inh: MLPCN primary screen, SNCA 5' untranslated region; alpha-synuclein 5'UTR reporter, inhibitor activity; inhibition, % (tested at 7.5 µM); 300,000 tested, 0.82% active; AID 1813; in the data active = inhibition above about 60%;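 also: H4 neuroglioblastoma cells stably carrying SNCA 5'UTR luciferase fusion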
HIF-2a block: HIF-2a inhibition; 786-0 RCC cells HIF-2a reporter, luciferase luminescence, overnight; inhibition, % at 18.8 µM; 360,000 tested, 0.72% active; AID 624352;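 active = inhibition of the luminescence signal of 40% or more relative to plate controls, in a single-dose primary screen at 18.75 µM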
HSP90 inh: HSP90 refolding inhibition in rabbit reticulocyte lysate. luciferase refolding luminescence, 3 h. inhibition, % at 5.6 µM. 290,000 tested, 0.91% active. AID 1789;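 active = inhibition above the screen-wide mean plus 3 SD, computed separately per campaign, cut at about 16% in these data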;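 also: inhibitors lower the luminescence because luciferase stays unfolded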
TROY signal inh: inhibitors of TROY-dependent NF-kB signaling; Q293 LMP1-TROYcd NF-kB luciferase reporter, 4 h; 360,000 tested, 0.98% active; inhibition, % at 10 µM; AID 1347056;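 active = compounds whose plate-normalised and pattern-corrected inhibition of the luciferase reporter signal at the single screening dose is 50% or more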
TWEAK Fn14 block: inhibitors of TWEAK-Fn14 interaction signaling. TWEAK-stimulated Fn14 reporter cells, luciferase luminescence, 8 h. inhibition, % at 10 µM. 360,000 tested, 2% active. AID 1159606; in the data active = inhibition above about 50%
Mdm2 MdmX conf: confirmation of inhibitors of human Mdm2/MdmX interaction, set 2. 740 tested, 99% active. inhibition, % at 8 µM. shares compounds with HIF-2a block. SaOS-2 split-luciferase Mdm2/MdmX complementation, luminescence;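 active = mean inhibition of the luminescence signal across two replicates at or above 26 percent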
HIF-2a conf: HIF-2a inhibition, single concentration confirmation; 786-0 RCC cells, HIF-2a luciferase reporter luminescence, overnight; inhibition, % at 18.8 µM; shares compounds with HIF-2a block; AID 651580; 1,800 tested, 56% active;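 active = mean inhibition across four replicates of at least 40 percent at the single tested concentration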
HIF-1a counter: counter-screen for HIF-2a inhibitors: HIF-1a inhibition in MiaPaCa-2 cells; shares compounds with HIF-2a block; MiaPaCa-2 HIF-1a luciferase reporter, desferoxamine, overnight; inhibition, % at 18.8 µM; 1,800 tested, 72% active; AID 651589;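 active = mean inhibition of the reporter signal across four replicates at the single tested dose of 50% or more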
A number is an active result. The list is not random: actives were taken first. Their share in the collection is about 3.9%.

Screening COC(=O)c1cc(=O)n(CCc2ccc(OC)c(OC)c2)c(=Nc2ccc(F)c(Cl)c2)s1 returned C8 TRAIL sens inactive, aSyn 5UTR inh inactive, HIF-2a block 74.9, HSP90 inh inactive, TROY signal inh inactive, TWEAK Fn14 block 59.8, HIF-2a conf inactive and HIF-1a counter 96.3.
CS(=O)(=O)c1ccc(Cl)c(NC(=O)c2cccc(-n3cnnn3)c2)c1 was read as C8 TRAIL sens inactive, aSyn 5UTR inh inactive, HIF-2a block 51, TROY signal inh inactive, TWEAK Fn14 block inactive, HIF-2a conf inactive and HIF-1a counter inactive.
COc1ccc(-c2csc(C(C)(O)c3ccncc3)n2)cc1OC (stereo not drawn) was read as C8 TRAIL sens inactive, HIF-2a block inactive, TROY signal inh inactive and TWEAK Fn14 block inactive.
For CC(C)(C)c1ccc(/C=C(\c2nc3ccccc3[nH]2)S(=O)(=O)c2ccccc2)cc1 the results were C8 TRAIL sens inactive, aSyn 5UTR inh inactive, HIF-2a block 95, TROY signal inh inactive, TWEAK Fn14 block 95, Mdm2 MdmX conf 103, HIF-2a conf 97 and HIF-1a counter 108.
Screening CCO[C@H]1C[C@@H](c2ccc(CC)cc2)N(S(=O)(=O)c2ccc(C)cc2)C2CC(c3ccc(CC)cc3)N(S(=O)(=O)c3ccc(C)cc3)CC21 (stereo partly drawn) returned C8 TRAIL sens inactive and HIF-2a block inactive.
`Cc1ccc(-n2c(C)cc(/C=N/Nc3ccc([N+](=O)[O-])cn3)c2C)cc1` gave C8 TRAIL sens inactive, aSyn 5UTR inh inactive, HIF-2a block inactive, HSP90 inh inactive, TROY signal inh inactive and TWEAK Fn14 block inactive.
`Cc1cc(C)n(CCC(=O)N/N=C/c2c(O)ccc3ccccc23)n1` gave C8 TRAIL sens inactive, aSyn 5UTR inh 73, HIF-2a block inactive, HSP90 inh inactive, TROY signal inh inactive, TWEAK Fn14 block inactive and Mdm2 MdmX conf 88.
For CCN1C[C@@H]2[C@@H]3C(=O)N(C)C(=O)[C@@H]3[C@](C)(C(=O)OC)N2C1=NC the results were C8 TRAIL sens inactive, HIF-2a block inactive, TROY signal inh inactive and TWEAK Fn14 block inactive.
Screening COc1ccccc1CCNC(=O)C1CCN(c2nnc(C)c3c(C)n(-c4ccc(C)cc4)nc23)CC1 returned C8 TRAIL sens inactive, aSyn 5UTR inh inactive, HIF-2a block 40, HSP90 inh inactive, TROY signal inh inactive, TWEAK Fn14 block inactive, HIF-2a conf inactive and HIF-1a counter 82.
For N#Cc1ccc(C(=O)Nc2nc3ccccc3[nH]2)cc1 the results were C8 TRAIL sens inactive, aSyn 5UTR inh inactive, HIF-2a block inactive, HSP90 inh inactive, TROY signal inh inactive and TWEAK Fn14 block inactive.
For CC(C)CC(NC(=O)OCc1ccccc1)C(=O)NC(Cc1ccccc1)C(=O)CCl (stereo not drawn) the results were C8 TRAIL sens 90, HIF-2a block 48, TROY signal inh inactive, TWEAK Fn14 block inactive, HIF-2a conf 73 and HIF-1a counter 87.
Screening O=C(Nc1ccc([N+](=O)[O-])cc1)Nc1ccc(OC(F)F)c(Cl)c1 returned C8 TRAIL sens inactive, HIF-2a block 42, HSP90 inh inactive, TROY signal inh 61, TWEAK Fn14 block 82, HIF-2a conf inactive and HIF-1a counter 100.
Screening COc1ccccc1-c1cc(C(F)(F)F)nc(S(=O)(=O)CCCC(=O)N2CCOCC2)n1 returned C8 TRAIL sens inactive, aSyn 5UTR inh inactive, HIF-2a block 83.0, HSP90 inh inactive, TROY signal inh 57.7, TWEAK Fn14 block inactive, HIF-2a conf 47.7 and HIF-1a counter 104.0.
Screening CN(C)S(=O)(=O)c1ccc(NC(=O)c2ccccn2)cc1 returned C8 TRAIL sens inactive, aSyn 5UTR inh inactive, HIF-2a block inactive, HSP90 inh inactive, TROY signal inh inactive and TWEAK Fn14 block inactive.
`Nc1cccnc1S(=O)(=O)c1ccccc1` gave C8 TRAIL sens inactive, aSyn 5UTR inh inactive, HIF-2a block inactive, HSP90 inh inactive, TROY signal inh inactive and TWEAK Fn14 block inactive.
